Screens: PubChem, several laboratories
In the library only some 1.4% were active in any assay of this set; here they are far more common.
LANA-H2B inh – blocks KSHV LANA binding to histone H2A/H2B. actives 0.6% (n = 320,000). Q9QR71. inhibition, % (no concentration beside the values). cell-free LANA-H2A/H2B peptide, fluorescence polarization. AID 2629; in the data active = inhibition mostly above about 10%, no sharp cut-off; inactive = mostly below about 6.7%
LYPLA2 inh – LYPLA2 (human) inhibition in PME1 counter-screen | inhibition, % at 5.9 µM | actives 0.38% (n = 320,000) | recombinant LYPLA2, FP-Rh probe fluorescence polarization;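 active = inhibition above the screen-wide mean plus 3 SD, limit set per campaign, cut at about 26% in these data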
Target sequence (O95372 whole entry, looked up): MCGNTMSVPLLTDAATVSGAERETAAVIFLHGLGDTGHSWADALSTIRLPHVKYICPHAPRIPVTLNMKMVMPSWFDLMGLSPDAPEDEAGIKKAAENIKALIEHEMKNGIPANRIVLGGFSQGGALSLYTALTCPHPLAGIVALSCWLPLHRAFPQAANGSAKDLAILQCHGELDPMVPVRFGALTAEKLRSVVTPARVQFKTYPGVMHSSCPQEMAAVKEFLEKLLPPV
EBNA-1 inhibitor – blocks EBNA-1 binding to DNA; EBNA-1 DNA binding, fluorescence polarization; inhibition, % at 14.8 µM; actives 0.34% (n = 300,000); in the data active = inhibition above about 28%
LYPLA1 counter – blocks human lysophospholipase 1, a PME1 counter-screen | O75608 | recombinant LYPLA1, FP-Rh probe fluorescence polarization | inhibition, % at 5.9 µM | actives 0.16% (n = 320,000) | AID 2174;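 active = inhibition above the mean of all tested compounds plus 3 SD, set per campaign, cut at about 14% in these data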;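 also: inhibitors block serine hydrolase probe labeling of LYPLA1 so polarization falls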
ZTA DNA inh – counter-screen for EBNA-1 inhibitors: inhibitors of Epstein-Barr virus ZTA; inhibition, % at 11 µM; P03206; actives 0.15% (n = 320,000); ZTA-DNA binding, fluorescence polarization; AID 2234; in the data active = inhibition above about 33%
Target sequence (P03206 whole entry, looked up): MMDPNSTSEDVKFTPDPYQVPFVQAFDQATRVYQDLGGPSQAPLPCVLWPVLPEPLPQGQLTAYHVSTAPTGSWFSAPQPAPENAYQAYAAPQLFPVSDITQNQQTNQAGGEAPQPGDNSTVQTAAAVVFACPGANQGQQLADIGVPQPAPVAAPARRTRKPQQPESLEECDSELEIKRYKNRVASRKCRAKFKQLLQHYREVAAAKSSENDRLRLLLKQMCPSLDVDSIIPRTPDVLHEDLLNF
LYPLA1 confirm – counter-screen for PME1 inhibitors: confirmation of human LYPLA1 inhibitors. shares compounds with LYPLA1 counter. recombinant LYPLA1, FP-Rh probe fluorescence polarization. inhibition, % at 5.9 µM. actives 69% (n = 480);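 active = mean inhibition across replicates above the hit cutoff set in the primary screen, cut at about 15% in these data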;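 also: loss of FP-Rh probe labeling of LYPLA1 seen as lower polarization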
LYPLA2 confirm – counter-screen for PME1 inhibitors: confirmation of human LYPLA2 inhibitors; shares compounds with LYPLA2 inh; recombinant LYPLA2, FP-Rh probe fluorescence polarization; inhibition, % at 5.9 µM; actives 72% (n = 1,100);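 active = mean inhibition across replicates above the hit cutoff set in the primary screen, cut at about 26% in these data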;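 also: blocked labeling of the enzyme by serine hydrolase FP-Rh probe lowers polarization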
LYPLA2 ABPP – LYPLA2 (human) inhibition, late stage results. shares compounds with LYPLA2 inh. AID 652029. inhibition, % at 20 µM. actives 30% (n = 150). rhLYPLA2 in mouse brain proteome, gel ABPP FP-Rh;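 active = inhibition of LYPLA2 enzyme probe labeling above about 50%, limit read from the data; inactive = inhibition below that limit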;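 also: loss of FP-Rh probe labeling of the LYPLA2 gel band measured as band density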
Zta DNA confirm – EBV ZTA DNA binding inhibition, confirmation | shares compounds with ZTA DNA inh | Zta-ZRE DNA binding, fluorescence polarization | inhibition, % at 11.1 µM | actives 30% (n = 320) | AID 2361;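 active = mean inhibition across triplicate runs above the hit threshold derived for the original primary screen, cut at about 33% in these data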
EBNA1 counter – counter-screen for ZTA inhibitors: EBNA-1 DNA binding inhibition; shares compounds with ZTA DNA inh; fluorescence polarization; inhibition, % at 14.8 µM; 320 tested, under 10 active; AID 2362; call rule not given here
Hits are given with their value; 0 = inactive; - = not tested or not shown.

SMILES	LANA-H2B inh	LYPLA2 inh	EBNA-1 inhibitor	LYPLA1 counter	ZTA DNA inh	LYPLA1 confirm	LYPLA2 confirm	others
C#CCOCCOCCOCCNc1nc(N2CCOCC2)nc(N2CCN(C(=O)CCCCCCCCCCNC(=O)[C@@H](CCSC)n3cc(CCO)nn3)CC2)n1	0	0	0	0	0	-	-
CCOc1cccc(CN2CCCC(N3CCc4cc(OC)c(OC)cc4C3)C2)c1O (stereo unspecified)	0	0	0	0	0	-	-
O=[N+]([O-])c1ccc(Sc2ccccc2Cl)nc1	0	45.2	0	0	0	-	47.8
CCCCC(=Nc1ccc(N)cc1)C1=C(O)C(C(=O)OC)C(C)(C)CC1=O (stereo unspecified)	0	28.5	0	22.8	0	0	0
CC(=O)N1CCc2cc(S(=O)(=O)NCC(=O)NCc3ccc(F)cc3)ccc21	0	0	0	0	0	-	-
O=C1N=C(N2CCN(Cc3ccccc3)CC2)S/C1=C/c1cccs1	0	46.8	0	25.1	0	35.6	55.4
CCN(Cc1ccccc1)C(=O)Cn1c(=O)n(CC(=O)N2CCCCC2)c(=O)c2sccc21	0	0	0	0	0	-	-
O=C(COc1ccc(Br)cc1)Nc1ccc(Cc2ccncc2)cc1	0	29.6	0	23.1	0	25.2	0
CC(=O)N1CCN(S(=O)(=O)c2ccc(S(=O)(=O)NC3CC3)cc2)CC1	0	0	0	0	0	-	-
CCOc1ncccc1C(=O)NCC(c1ccco1)N1CCCCC1 (stereo unspecified)	0	-	-	-	-	-	-
O=C(Nc1ccc(Cl)cn1)c1ccccc1[N+](=O)[O-]	0	0	0	0	0	-	-
O=C(CCN1CCN(c2ccc([N+](=O)[O-])cc2)CC1)c1ccc(Cl)cc1	0	73	0	37	0	47	79
CCCCOc1ccc(C(=O)NCCOc2cccc(OC)c2)cc1	0	0	0	0	0	-	-
COc1ccc(Cl)cc1NC(=O)c1nnn(CC(=O)Nc2ccc3c(c2)OCO3)c1N	0	0	0	0	0	-	-
O=C(NCC(NS(=O)(=O)OCC(Cl)(Cl)Cl)c1ccccc1)C(F)(F)F (stereo unspecified)	0	0	0	0	0	-	-
CNC(=S)Nc1ccc(N2CCN(c3ccc(C(F)(F)F)cn3)CC2)nc1	0	54	0	0	0	-	65	LYPLA2 ABPP=0
COc1ccc(C2C=C(c3ccccc3)Nc3nc(CCCO)nn32)cc1 (stereo unspecified)	0	0	0	0	0	-	-
CCN1/C(=C/C=C/c2oc3ccc(-c4ccccc4)cc3[n+]2CC)Oc2ccc(-c3ccccc3)cc21	0	64	0	58	0	0	0
COc1cccc2c1C(=O)c1c(O)c3c(c(O)c1C2=O)C[C@@](O)(C(=O)CO)C[C@@H]3O[C@H]1C[C@H](N)[C@@H](O)[C@H](C)O1	27	41	0	57	72	56	-	Zta DNA confirm=106;EBNA1 counter=0
CC(C)(C)c1cc(C(=O)N/N=C/c2ccc(-c3ccccc3[N+](=O)[O-])o2)n[nH]1	0	35.9	0	25.6	0	0	0
COc1ccc(CC(C)N2CCN(c3cccc(C(F)(F)F)c3)CC2)cc1OC (stereo unspecified)	0	30.9	0	24.9	0	32.0	35.3
CCn1c(CSc2nccn2C)nc2cc(C(=O)O)ccc21	0	0	0	26	38	24	-	Zta DNA confirm=0;EBNA1 counter=0
Cn1ncc(N=Cc2c(O)ccc3ccccc23)c1C(=O)N1CCOCC1	0	0	0	0	0	-	-
COc1ccc(CNC(=O)CN2C(=O)CSc3ccc(S(=O)(=O)N4CCCCC4)cc32)cc1	0	0	0	0	0	-	-
Cc1cc(NC(=O)c2ccc(Cl)c(S(=O)(=O)N3CCCCC3)c2)no1	0	0	0	0	0	-	-
SMILES	LANA-H2B inh	LYPLA2 inh	EBNA-1 inhibitor	LYPLA1 counter	ZTA DNA inh	LYPLA1 confirm	LYPLA2 confirm	others
Cc1c(Br)c([N+](=O)[O-])nn1CC(=O)Nc1ccc(Cc2ccncc2)cc1	0	59.0	0	23.4	0	34.6	66.7
COC(=O)C(Cc1ccccc1)NC(=O)CC(C)CC(=O)Nc1ccc(C)cc1 (stereo unspecified)	0	0	0	0	0	-	-
COc1ccc(OC)c(-c2cc(C(=O)Nc3c(C)nn(Cc4ccccc4Cl)c3C)no2)c1	0	40	0	0	0	-	29
O=C(c1cc(COc2cccc(C(F)(F)F)c2)on1)N1CCC(Oc2cccnc2)CC1	0	35	0	40	0	50	38
Nc1ccc(Br)c2c1C(=O)c1ccccc1C2=O	0	0	0	0	0	-	-
CN(c1ccccc1)S(=O)(=O)c1ccc(NC(=O)c2ccc(-c3ccccc3)cc2)cc1	0	30	0	22	0	26	35
COC/C=C/C1=CC2=CC(=O)C(C)(OC(=O)c3cnc4ccccc4n3)C(=O)C2=CO1 (stereo unspecified)	0	0	0	22	40	0	-	Zta DNA confirm=0;EBNA1 counter=0
O=C1c2ccccc2-c2onc3ccc(NCCCn4ccnc4)c1c23	176	112	0	105	49	109	117	Zta DNA confirm=0;EBNA1 counter=0
Cc1ccc(C(=O)NCCc2nnc3ccc(NCCCN4CCOCC4)nn23)cc1	0	0	0	0	0	-	-
O=C(COC(=O)C12CC3CC(CC(Cl)(C3)C1)C2)Nc1ccccc1	0	-	-	-	-	-	-
Cc1cc(C)n(Cc2ccc(C(=O)O)cc2)n1	0	0	0	0	0	-	-
C=CCn1c(NS(=O)(=O)c2ccccc2)c(S(=O)(=O)c2ccc(C)cc2)c2nc3ccccc3nc21	0	82	0	80	56	66	90	Zta DNA confirm=0;EBNA1 counter=0
CCOc1cc(CN2CCSCC2)ccc1O	0	0	0	0	0	-	-
CCn1c(O)c(N=NC(=O)c2ccc(CSc3nncn3C)cc2)c2ccccc21	0	0	0	0	0	-	-
COc1ccc(C(=O)NC2CC2)cc1OC1CCN(Cc2ccc(F)cc2Cl)CC1	0	0	0	0	0	-	-
CCN(CC)C(=O)CSc1nc(N)c(C#N)c(-c2cccs2)c1C#N	0	0	0	0	0	-	-
COc1ccc2c(c1)C(=NNc1ccc(C(=O)O)cc1)c1cc(OC)ccc1-2	0	36.7	0	28.3	0	18.8	0
